{
  "source": "PubChem BioAssay (NCI)",
  "note": "The panel holds about 79,000 compounds, 15% with a hit somewhere; the sample as a whole holds those more often. Unmarked numbers belong to inactive results. Rule as the data show it: active = growth inhibition above about 70%; inactive = the rest.",
  "data": [
    {"assay": "NCI Yeast Anticancer Drug Screen. Data for the cln2 rad14 strain (AID 165);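 also: 0% = growth equal to vehicle treated cultures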", "conditions": "S. cerevisiae cln2 rad14 strain, at 50.0 µM, stronger effect = higher value", "summary_of_the_method": "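Relative to vehicle controls, growth inhibition of compound-treated cln2 rad14 yeast was recorded.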", "units": {"growth inhibition": "%"}, "values": [
      {"smiles": "CC1CCC(O)C(C(O)CC2CC(=O)NC(=O)C2)C1", "note": "(stereo unspecified)", "growth inhibition": -21.7},
      {"smiles": "O=C(O)C(Cc1cccs1)C(=O)OCCc1ccccc1", "note": "(stereo unspecified)", "growth inhibition": -10.8},
      {"smiles": "CC(C(=O)c1ccc(Cl)cc1)/C(=N/NC(=O)NN)C(=O)Nc1cccc(C(F)(F)F)c1", "note": "(stereo unspecified)", "growth inhibition": -56},
      {"smiles": "O=C1NCCN(CCc2ccccc2)C1c1ccccc1", "note": "(stereo unspecified)", "growth inhibition": -31.9},
      {"smiles": "Cc1cc(=O)n(NC(N)=O)c(C)c1C(=O)O", "growth inhibition": -29.5},
      {"smiles": "CS(=O)(=O)OCC1COCC1COS(C)(=O)=O", "note": "(stereo unspecified)", "growth inhibition": -11.8},
      {"smiles": "CCOC(=O)CN(c1c(C)cc(C)c(N(CC(=O)OCC)S(=O)(=O)c2ccccc2)c1C)S(=O)(=O)c1ccccc1", "growth inhibition": -9.2},
      {"smiles": "COc1cc(/C=C/C(=O)OCC23CC[C@@]4(C(=O)O)CCC(C)[C@H](C)C4C2=CCC2[C@@]4(C)CC[C@H](O)C(C)(C)C4CC[C@]23C)ccc1O", "note": "(stereo partly specified)", "growth inhibition": 4.85},
      {"smiles": "N#CC(C#N)=C(N)/C(C#N)=C/c1ccc2[nH]ccc2c1", "growth inhibition": -24.9},
      {"smiles": "CC(=C/c1ccccc1)/C=C1/SC(=S)N(C=C2C(=O)NC(=O)NC2=O)C1=O", "growth inhibition": 50.2},
      {"smiles": "O=c1c2c([nH]n1-c1ccccc1)-c1ccccc1CS2", "growth inhibition": 9.55},
      {"smiles": "CCCCOC(=O)C1CC2CC1C1OC21", "note": "(stereo unspecified)", "growth inhibition": -0.3},
      {"smiles": "CC(C)OC1CC1", "growth inhibition": 4.9},
      {"smiles": "COc1ccc(CC[N+]2=Cc3cc(OC)c(OC)cc3CC2)cc1OC", "growth inhibition": 13.3},
      {"smiles": "Cc1ccc(NC(=O)CN2CCCCC2)cc1", "growth inhibition": 3.9},
      {"smiles": "c1ccc([Si]2(c3ccccc3)[Si](c3ccccc3)(c3ccccc3)[Si](c3ccccc3)(c3ccccc3)[Si]2(c2ccccc2)c2ccccc2)cc1", "growth inhibition": -1.45}
    ]}
  ]
}
